WRN inhibitor – inhibitors of human WRN helicase. WRN helicase unwinding, fluorescent forked duplex, kinetic. 360,000 tested, 0.46% active. Potency, µM (top dose mostly 114 µM), for the others: top-dose activity change, negative = inhibition, hits mostly inhibitors. Q14191; further: potency means the concentration at half of the fitted maximal effect; on the % scale 0 is the no-effect control and ±100 the full control effect; nearly all actives have a fitted effect of over 55% in size
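Enzyme (20 nM final) and test compound sit together 15 min at room temperature before substrate addition. Substrate is a single-forked duplex oligonucleotide (100 nM) labelled with fluorophore and quencher, with 2 mM ATP; helicase unwinding raises red fluorescence, read kinetically.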
PLK1 PBD block – PLK1 (human) polo-box domain binding inhibition; P53350; Plk1 PBD binding of FITC phosphopeptide, fluorescence polarization; Potency, µM, without a hit: max response, negative = inhibition, hits mostly inhibitors; 360,000 tested, 2.8% active; AID 720504; further: potency means the concentration at half of the fitted maximal effect; series mostly up to about 57 µM; on the % scale 0 is the no-effect control and ±100 the full control effect; nearly all actives have a fitted effect of over 65% in size
FEN1 inh – blocks human flap endonuclease 1; P39748; Recombinant FEN1 flap cleavage, fluorescence, 15 min; Potency, µM (series often up to 114 µM), inactives show at the highest dose activity change, negative = inhibition, hits mostly inhibitors; 390,000 tested, 0.35% active; further: potency means the concentration at half of the fitted maximal effect; on the % scale 0 is the no-effect control and ±100 the full control effect; nearly all actives have a fitted effect of over 65% in size
Target sequence (P39748 whole entry, looked up): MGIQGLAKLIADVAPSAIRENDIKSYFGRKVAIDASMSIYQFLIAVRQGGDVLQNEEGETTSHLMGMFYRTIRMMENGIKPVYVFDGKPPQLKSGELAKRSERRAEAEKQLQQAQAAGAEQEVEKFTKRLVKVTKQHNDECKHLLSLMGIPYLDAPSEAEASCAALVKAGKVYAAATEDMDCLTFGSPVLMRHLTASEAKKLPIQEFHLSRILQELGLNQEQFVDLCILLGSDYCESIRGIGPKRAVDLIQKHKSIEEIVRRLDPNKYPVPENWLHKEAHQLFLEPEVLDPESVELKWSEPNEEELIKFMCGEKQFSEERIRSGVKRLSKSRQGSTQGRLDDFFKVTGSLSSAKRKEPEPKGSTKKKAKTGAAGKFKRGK
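In this screen, 50 nM flap DNA substrate was added to 10 nM FEN1 pretreated with compound for 15 min at room temperature; cleavage was followed with reads at 0 and 15 min, and Hill fitting gave concentration–response parameters.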
PI5P4Ka inh – PI5P4K alpha (human) kinase inhibition | P48426 | PI5P4Kalpha enzyme, ADP-Glo luminescence, 60 min; hits give low values | max response, % | 330,000 tested, 1.2% active | AID 652105; active means max response of -50% or lower; inconclusive means between -30% and -50%; inactive means -30% or higher; further: value at the top dose of about 77 µM; on the % scale 0 is the no-effect control and ±100 the full control effect
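Quantitative HTS of the MLSMR library against PI5P4Kalpha with substrate. ATP added last at 5 microM final; room temperature, 60 minutes. Remaining ATP depleted, ADP converted and read as luminescence.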
TCR act – activates T cell receptor signaling; AID 504894; 330,000 tested, under 10 active; primary human leukocytes, anti-CD3, IL-2 HTRF, 48 h; Potency, µM (highest dose often 9.22 µM), inactives show at the highest dose activation of IL-2 secretion, most hits filed as activators; further: % of control where 0% means no effect
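Readout: HTRF IL-2, Eu-cryptate/d2 antibody pair, 320nm excitation, 665nm emission. Stimulus: a-CD3 beads, no co-stimulation. Cells: primary human leukocytes. Exposure: 48 hr with compound.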
VDR inhibitor – vitamin D3 receptor (human) inhibition. P11473. VDR-SRC2-3 peptide fluorescence polarization, 2 h. Potency, µM, for the others: max response, negative = inhibition, hits mostly inhibitors. 400,000 tested, 0.93% active. AID 504847; further: potency means the concentration at half of the fitted maximal effect; on the % scale 0 is the no-effect control and ±100 the full control effect
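The screen uses fluorescence polarization to detect compounds that interfere with recruitment of the SRC2-3 coactivator peptide to VDR; plates are read after 2 h at room temperature.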
USP1 UbRho – USP1-UAF1 deubiquitinase inhibition validated. shares compounds with VDR inhibitor. Ub-Rhodamine cleavage, fluorescence kinetic read. Potency, µM (series often up to 56.8 µM), for the others: top-dose activity change, negative = inhibition, actives largely listed as inhibitors. 50 tested, 50% active. AID 540327
VDR inh confirm – confirmation of human vitamin D receptor inhibitors. shares compounds with VDR inhibitor. VDR-coactivator inhibition assay, qHTS confirmation. Potency, µM, most hits filed as inhibitors. 840 tested, 89% active. AID 602199; further: potency means the concentration at half of the fitted maximal effect
VDR FP fluor – blocks human VDR-coactivator binding in fluorescein assay | 840 tested, 48% active | AID 602200 | Potency, µM (series often up to 57.1 µM), for inactives: at the top dose activity change, negative = inhibition, most hits filed as inhibitors | VDR-coactivator binding, fluorescein fluorescence polarization | shares compounds with VDR inhibitor; further: potency means the concentration at half of the fitted maximal effect
VDR bla – confirmation of human vitamin D receptor inhibitors in reporter cells | shares compounds with VDR inhibitor | 840 tested, 23% active | VDR beta-lactamase reporter cells, FRET ratio; cells co-treated with VDR agonist LG190178 | Potency, µM (series often up to 46.1 µM), for inactives: at the highest dose activity change, negative = inhibition, actives largely listed as inhibitors; further: potency means the concentration at half of the fitted maximal effect; on the % scale 0 is the no-effect control and ±100 the full control effect
VDR cytotox – counter-screen for vitamin D receptor inhibitors: cytotoxicity. shares compounds with VDR inhibitor. Potency, µM (titrated, usually from 48.3 µM), without a hit: top-dose activity change, negative = cytotoxicity, hits mostly cytotoxic. 840 tested, 18% active. AID 602204. cytotoxicity counter-screen, cell viability, qHTS;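 further: potency means the concentration at half of the fitted maximal effect; plate controls were DMSO for no effect and high-concentration cycloheximide for full effect; nearly all actives have a fitted effect of over 75% in size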
* = called active by the depositor; ! = not confirmed by another sample; [ ] = another dose, or the depositor's remark. Hits are enriched below; roughly 3.7% of the tested compounds scored in any of these assays. Unless noted, the call rests on the fitted dose curve; in most records, active means well fitted curve in the direction sought with a large enough effect; inconclusive means small, poorly fitted or top-dose-only effect, or another doubt; inactive means no such curve, though single readings can be large; an effect the other way counts as inactive or inconclusive.

`CC1=C[C@@H]2c3cccc4[nH]cc(c34)C[C@H]2N(C)C1` gave WRN inhibitor -22%, PLK1 PBD block inconclusive, FEN1 inh inconclusive, PI5P4Ka inh 3, TCR act 4% and VDR inhibitor 50µM*!.
`CCN(CC)C(=O)N[C@@H]1C[C@H]2c3cccc4[nH]cc(c34)C[C@@H]2N(C)C1` gave VDR inhibitor 3%.
Screening O=c1nc(/C=C/c2ccc(Cl)cc2Cl)cc(C(F)(F)F)[nH]1 returned WRN inhibitor 50µM*, PLK1 PBD block 27µM*, FEN1 inh -2%, PI5P4Ka inh -9, VDR inhibitor 10µM*, VDR inh confirm 7.5*, VDR FP fluor 3.2µM*, VDR bla inconclusive and VDR cytotox 37%.
CO[C@H]1C=C2CCN(C)[C@@H]2[C@@H]2c3cc4c(cc3C(=O)O[C@H]21)OCO4 was read as VDR inhibitor 4%.
`CN1CC[C@]2(C)c3cc(O)ccc3N(C)[C@@H]12` gave VDR inhibitor inconclusive and USP1 UbRho inconclusive.
O=C(/C=C/c1ccccc1)c1c(O)n(CCc2ccccc2)c(=O)[nH]c1=O was read as WRN inhibitor -8%, PLK1 PBD block -9%, FEN1 inh 8%, PI5P4Ka inh -27, TCR act 2%[46.1 µM], VDR inhibitor inconclusive, VDR inh confirm 2*, VDR FP fluor inconclusive, VDR bla 18µM* and VDR cytotox 22%.
CCOc1ccc(N2C(=O)NC(=O)/C(=C\c3cc(OC)c(OC)cc3[N+](=O)[O-])C2=O)cc1 was read as WRN inhibitor inconclusive, PLK1 PBD block 32%, FEN1 inh -4%, PI5P4Ka inh -23, TCR act 3%[46.1 µM], VDR inhibitor 32µM*, VDR inh confirm 17*, VDR FP fluor 13µM*, VDR bla 26% and VDR cytotox 6%.
O=C(O)c1cc(Oc2ccc([N+](=O)[O-])cc2)cc(Oc2ccc([N+](=O)[O-])cc2)c1 was read as VDR inhibitor 45µM*.
For CCN1C[C@@]2(COC)[C@H]3[C@@H](OC)[C@H]4C1[C@@]3([C@H](OC)C[C@@H]2O)[C@H]1C[C@@]2(O)[C@@H](OC(=O)c3ccccc3)[C@@H]1[C@@]4(OC(C)=O)[C@H](O)[C@@H]2OC the results were VDR inhibitor 1%.
Screening NC(N)=Nc1ccc2[nH]c3c(c2c1)C[C@@]1(O)[C@H]2Cc4ccc(O)c5c4[C@@]1(CCN2CC1CC1)[C@H]3O5 returned WRN inhibitor inconclusive, PLK1 PBD block 0.95µM*, FEN1 inh 50µM*, PI5P4Ka inh inconclusive, TCR act -3%, VDR inhibitor 35µM* and USP1 UbRho inconclusive.
`N#CC(C#N)=NNc1ccc(-n2ccc(C(F)(F)F)n2)cc1` gave WRN inhibitor -9%, PLK1 PBD block inconclusive, FEN1 inh -21%, PI5P4Ka inh -16, TCR act -6%, VDR inhibitor 20µM*, VDR inh confirm 3*, VDR FP fluor inconclusive, VDR bla inconclusive and VDR cytotox inconclusive.
Screening CC(C)n1c(O)c(C2c3cc(Cl)ccc3Oc3[nH]c(=O)n(C(C)C)c(=O)c32)c(=O)[nH]c1=O (centres undefined) returned WRN inhibitor 35µM*, PLK1 PBD block 1.3µM*, FEN1 inh -14%, PI5P4Ka inh inconclusive, TCR act 1%, VDR inhibitor 8.9µM*, VDR inh confirm 4.2*, VDR FP fluor inconclusive, VDR bla 5.2µM* and VDR cytotox inconclusive.
For CN1Cc2ccccc2[C@@H]2c3cccc4[nH]cc(c34)C[C@H]21 the results were VDR inhibitor 14µM*.
O[C@H]1CCCC[C@H]1N1CCC(c2ccccc2)CC1 was read as VDR inhibitor 11%.
`CC1=CC2/C=C(\C)CCC(O)C(O)/C=C/C(=O)C23C(=O)NC(CC(C)C)C3C1C` (centres undefined) gave WRN inhibitor -5%, PLK1 PBD block inconclusive, FEN1 inh -11%, PI5P4Ka inh -26, TCR act 3%, VDR inhibitor 22µM*, VDR inh confirm 17*, VDR FP fluor inconclusive, VDR bla 7.3µM* and VDR cytotox 15µM*.
For CN1CCCC2(CCN(C(=O)c3csnn3)CC2)C1 the results were VDR inhibitor 8%.
Screening CO[C@@H](C)[C@](O)(C(=O)OCC1=CCN2CC[C@@H](O)[C@H]12)C(C)C returned VDR inhibitor 3%.
For COc1ccc(CC2c3cc(OC)c(OC)cc3CCN2C)cc1O (centres undefined) the results were WRN inhibitor 6%, PLK1 PBD block -1%, FEN1 inh 15%, PI5P4Ka inh 3, TCR act -1% and VDR inhibitor -19%.
`O=S(=O)(/C(=C/c1ccc(C(F)(F)F)cc1)c1nc2ccccc2[nH]1)c1ccccc1` gave WRN inhibitor -2%, PLK1 PBD block 0%, FEN1 inh 13%, PI5P4Ka inh -6, TCR act -7%[46.1 µM], VDR inhibitor 16µM*, VDR inh confirm 3.8*, VDR FP fluor inconclusive, VDR bla 2.3µM* and VDR cytotox 8.2µM*.
C=C[C@H]1CN2CC[C@H]1C[C@H]2c1[nH]c2ccccc2c1CCO was read as VDR inhibitor -1%.
COc1cc2c(cc1O)[C@H]1Cc3ccc(OC)c(O)c3CN1CC2 was read as VDR inhibitor -11% and USP1 UbRho inconclusive.

From PubChem
